This note sets out measurements from PubChem BioAssay (NCI).

The structures appear in SMILES notation. About 79,000 compounds went through this panel and 15% of them were active in at least one assay; those are over-represented in the sample as a whole. Values without a mark were called inactive. Active and inactive are the calls of the source. No stated cut-off is given here; in the data, active means growth inhibition above about 70%; inactive means the rest.

A short description of one assay: NCI Yeast Anticancer Drug Screen. Data for the cln2 rad14 strain (AID 165).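 Further: 0% = growth equal to vehicle treated cultures.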 Conditions: S. cerevisiae cln2 rad14 strain, at 50.0 µM, active compounds read high. The method, boiled down:
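Test compounds were added to cln2 rad14 yeast cultures; inhibition of growth was then determined by comparison with vehicle treatment.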
Regarding `COCCN(CCOC)C(=O)Nc1cccc(Cl)c1`, the growth inhibition was 8.35%.
Still for that read-out and setting: to `OCC(O)COCC#Cc1ccccc1` (stereo not given) belongs -60.2%.
Still for that read-out and setting: to `CCC1=NS(=O)(=O)c2c(ncn2C)N1` belongs 11.3%; to `COc1ccccc1C(O)c1ccccc1` (stereo not given), 11.4%.
The same measure, in the same setting: then `O=C(/C=C/c1ccccc1)[c-]1[c-][c-][c-][c-]1.[Fe].[c-]1[c-][c-][cH-][c-]1`, with 8.1%.
For `COC(=O)c1cc(-c2ccncc2)[nH]c(=O)c1C#N`, the growth inhibition is -18.1%.
On the same count and under the same terms, then `COC(=O)C1(CC(=O)c2ccc(Cl)cc2Cl)NC(=S)NC(=O)C1C#N` (stereo not given), with 16.2%.
On to `COC=C(C(=O)OC)C(=O)OC`, for which the growth inhibition was 0.2%.
On the same count and under the same terms, to `NC(=O)c1cccc(NC=O)c1` belongs 29.7%; to `CCOC(=O)C(C(=O)OCC)C(C)(C)C`, -36.4%.
As to `COC(=O)C(Cc1nc2ccccc2[nH]c1=O)C(=O)C(=O)Nc1ccc([N+](=O)[O-])cc1[N+](=O)[O-]` (stereo not given), the growth inhibition is 0.2%.
The same measure, in the same setting: then `O=S(=O)(O)c1cccc(/C(=N\Nc2ccccn2)c2ccccn2)c1`, with 40.5%; and `CC(NC(=O)C(Cc1ccccc1)NC(=O)OCc1ccccc1)C(=O)NC1C(CO)OC(n2cnc3c(N)ncnc32)C1O` (stereo not given), with -1.1%; and `CCOC(=O)c1cc2c(nc1N)C(=O)CCCC2`, with -23.9%.
The same measure, in the same setting: to `CN1CCS(=O)(=O)NC(Cc2ccccc2)C(=O)N2CCCC2C1=O` (stereo not given) belongs 29.6%; to `O=S1(=O)CCC(Br)c2ccccc2C1` (stereo not given), 14.2%.
Still for that read-out and setting: then `Nc1ccc(S(=O)(=O)c2ccc(Nc3ccnc4cc(Cl)ccc34)cc2)cc1`, with 7.55%; and `CCN(CC)CCC(=O)N1C/C(=C/c2ccccc2)C(=O)/C(=C\c2ccccc2)C1`, with 30.6%.
Consider `Cc1cc2cc3oc(C)cc3cc2o1`, for which the growth inhibition was -45.6%.
Still for that read-out and setting: to `N#CC1=C(Nc2ccccc2)CCC1` belongs -38.8%.
For the compound `CCOC(=O)c1ccc(-n2nc3nc(N)[nH]c(=O)c3n2)cc1`, the growth inhibition was -4.15%.
On the same count and under the same terms, then `O=C1C2C3C=CC(C2C(=O)N1CCl)C1C2C(=O)N(CCl)C(=O)C2C31` (stereo not given), with -5.85%; and `COc1cccc(Oc2c(O)c3ccc(OC)cc3oc2=O)c1`, with 27.2%; and `OCC1=CC(c2ccccc2)(c2ccccc2)c2ccccc21`, with 93.2% (active).
The same measure, in the same setting: then `Nc1nc2c(c(=O)[nH]1)C(c1ccccc1)C(c1ccccc1)C2` (stereo not given), with -27.4%; and `CCCCCC1OC1CC1OC1CCCCCCCC(=O)O` (stereo not given), with -14.8%.
Same read-out and setting: then `CCOP(=O)(OCC)/C(C#N)=C/c1cccc([N+](=O)[O-])c1`, with 3.85%; and `OC1C=COC2COC(c3ccccc3)OC12` (stereo not given), with -21.1%.
For `O=C(O)COc1ccc2ccccc2c1`, the growth inhibition was -14.8%.
The same measure, in the same setting: to `COC(=O)C1=C(C(=O)OC)C2CCCOC2=C(C)C1` (stereo not given) belongs 41.2%.
Same read-out and setting: to `Cc1ccc2ccc(=O)oc2c1` belongs 7.45%; to `CCOc1ccc(N=Nc2ccc3oc(=O)c(C(=O)Nc4ccc(OC)cc4)cc3c2)cc1`, -22.1%.
The same measure, in the same setting: then `CCCc1cc(=O)oc2c(C=O)c(O)cc(O)c12`, with 9.6%.
Turning to `CN(C)/C=N/NC(=O)C(O)c1ccccc1` (stereo not given), the growth inhibition was 18.2%.
Turning to `C/C(CC(=O)Nc1cccc([N+](=O)[O-])c1)=N\NC(=O)CC#N`, the growth inhibition was 12.1%.
Consider `CC(=O)OC1C(NC(=O)OCc2ccccc2)CC(NC(=O)OCc2ccccc2)C(O)C1O` (stereo not given), for which the growth inhibition was -10.1%.
With `N#Cc1[nH]c(=S)[nH]c1N`, the growth inhibition is 6.05%.
The same measure, in the same setting: then `CCc1cccc(CC)c1Nc1nc(C)nc2c1cnn2C`, with -40.1%.
Consider `O=CNNC(=O)Nc1cccc2ccccc12`, for which the growth inhibition was -5.75%.
Same read-out and setting: then `CC(C)C(Br)CCC1=CCC(Br)(Br)C1` (stereo not given), with 86.2% (active).

A further assay is described as follows: NCI Yeast Anticancer Drug Screen. Data for the bub3 strain (AID 167). As to conditions: S. cerevisiae bub3 mutant strain, at 50.0 µM, active compounds read high. The method, boiled down:
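Steps: expose the mutant yeast strain to compound; grow alongside vehicle-treated cultures; measure growth; express inhibition against the vehicle cultures.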
On to `COCCN(CCOC)C(=O)Nc1cccc(Cl)c1`, for which the growth inhibition is 5.45%.
Same read-out and setting: to `OCC(O)COCC#Cc1ccccc1` (stereo not given) belongs -14.6%.
On the same count and under the same terms, to `CCC1=NS(=O)(=O)c2c(ncn2C)N1` belongs 0.15%; to `COc1ccccc1C(O)c1ccccc1` (stereo not given), 9.3%.
The same measure, in the same setting: to `O=C(/C=C/c1ccccc1)[c-]1[c-][c-][c-][c-]1.[Fe].[c-]1[c-][c-][cH-][c-]1` belongs 13.8%; to `COC(=O)c1cc(-c2ccncc2)[nH]c(=O)c1C#N`, -15.2%; to `COC(=O)C1(CC(=O)c2ccc(Cl)cc2Cl)NC(=S)NC(=O)C1C#N` (stereo not given), 4.45%.
For the compound `COC=C(C(=O)OC)C(=O)OC`, the growth inhibition is -10.5%.
Same read-out and setting: to `NC(=O)c1cccc(NC=O)c1` belongs 4.45%; to `CCOC(=O)C(C(=O)OCC)C(C)(C)C`, -3.85%; to `COC(=O)C(Cc1nc2ccccc2[nH]c1=O)C(=O)C(=O)Nc1ccc([N+](=O)[O-])cc1[N+](=O)[O-]` (stereo not given), 18.1%.
The same measure, in the same setting: to `O=S(=O)(O)c1cccc(/C(=N\Nc2ccccn2)c2ccccn2)c1` belongs 51.5%; to `CC(NC(=O)C(Cc1ccccc1)NC(=O)OCc1ccccc1)C(=O)NC1C(CO)OC(n2cnc3c(N)ncnc32)C1O` (stereo not given), -2.5%.
`CCOC(=O)c1cc2c(nc1N)C(=O)CCCC2`: the growth inhibition was -24.6%.
Still for that read-out and setting: then `CN1CCS(=O)(=O)NC(Cc2ccccc2)C(=O)N2CCCC2C1=O` (stereo not given), with -11.7%.
`O=S1(=O)CCC(Br)c2ccccc2C1` (stereo not given): the growth inhibition was 3.85%.
Same read-out and setting: to `Nc1ccc(S(=O)(=O)c2ccc(Nc3ccnc4cc(Cl)ccc34)cc2)cc1` belongs 1.6%; to `CCN(CC)CCC(=O)N1C/C(=C/c2ccccc2)C(=O)/C(=C\c2ccccc2)C1`, 13.2%; to `Cc1cc2cc3oc(C)cc3cc2o1`, -0.8%.
Consider `N#CC1=C(Nc2ccccc2)CCC1`, for which the growth inhibition is 2.25%.
Turning to `CCOC(=O)c1ccc(-n2nc3nc(N)[nH]c(=O)c3n2)cc1`, the growth inhibition is -52.9%.
With `O=C1C2C3C=CC(C2C(=O)N1CCl)C1C2C(=O)N(CCl)C(=O)C2C31` (stereo not given), the growth inhibition was 13.6%.
Same read-out and setting: to `COc1cccc(Oc2c(O)c3ccc(OC)cc3oc2=O)c1` belongs 0.05%; to `OCC1=CC(c2ccccc2)(c2ccccc2)c2ccccc21`, 95.5% (active); to `Nc1nc2c(c(=O)[nH]1)C(c1ccccc1)C(c1ccccc1)C2` (stereo not given), -9.5%.
The same measure, in the same setting: then `CCCCCC1OC1CC1OC1CCCCCCCC(=O)O` (stereo not given), with -12.8%; and `CCOP(=O)(OCC)/C(C#N)=C/c1cccc([N+](=O)[O-])c1`, with -6.55%.
Take `OC1C=COC2COC(c3ccccc3)OC12` (stereo not given): the growth inhibition is -5.4%.
The same measure, in the same setting: then `O=C(O)COc1ccc2ccccc2c1`, with 4.15%; and `COC(=O)C1=C(C(=O)OC)C2CCCOC2=C(C)C1` (stereo not given), with 14.3%.
The same measure, in the same setting: then `Cc1ccc2ccc(=O)oc2c1`, with 13.8%.
The same measure, in the same setting: to `CCOc1ccc(N=Nc2ccc3oc(=O)c(C(=O)Nc4ccc(OC)cc4)cc3c2)cc1` belongs 0.8%.
As to `CCCc1cc(=O)oc2c(C=O)c(O)cc(O)c12`, the growth inhibition was 19.7%.
The same measure, in the same setting: to `CN(C)/C=N/NC(=O)C(O)c1ccccc1` (stereo not given) belongs 34.4%; to `C/C(CC(=O)Nc1cccc([N+](=O)[O-])c1)=N\NC(=O)CC#N`, -8.45%; to `CC(=O)OC1C(NC(=O)OCc2ccccc2)CC(NC(=O)OCc2ccccc2)C(O)C1O` (stereo not given), -1.9%.
Still for that read-out and setting: to `N#Cc1[nH]c(=S)[nH]c1N` belongs 11.8%.
Still for that read-out and setting: then `CCc1cccc(CC)c1Nc1nc(C)nc2c1cnn2C`, with 5.35%; and `O=CNNC(=O)Nc1cccc2ccccc12`, with -32.1%; and `CC(C)C(Br)CCC1=CCC(Br)(Br)C1` (stereo not given), with 84.7% (active).
